This is an account of results in PubChem BioAssay (NCATS).

Records with an inconclusive call do not appear. Values without a mark were called inactive. Active and inactive are the calls of the source. Calls come from the whole dose curve; as a rule, active = well fitted curve in the direction sought with a large enough effect; inconclusive = small, poorly fitted or top-dose-only effect, or another doubt; inactive = no such curve, though single readings can be large or run the other way.
% is set by controls: 0 for no effect and ±100 for the full control effect; potency is the fitted concentration of half-maximal effect.

The test is described as follows: qHTS Assay for Identifying Gametocytocidal Compounds (AID 743244).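 For max response: actives lower the fluorescent signal which means gametocytes are killed.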 The note with it: P. falciparum 3D7 stage III-V gametocytes, alamarBlue, 72 h; max response: hits give low values. A digest of the protocol: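 In this qHTS viability screen, late-stage 3D7 gametocytes are incubated with compound for 72 h, then with alamarBlue for 24 h; reduced resorufin fluorescence marks killing.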
On to `OC[C@]1(O)OC[C@@H](O)[C@H](O)[C@@H]1O`, for which the max response is 13.1%.

For `CCN1CCN(C(=O)N[C@@H](C(=O)N[C@@H]2C(=O)N3[C@@H]2SC(C)(C)[C@H]3C(=O)O)c2ccccc2)C(=O)C1=O`, the max response is -7.03%.

With `CCOC(=O)[C@H](CCc1ccccc1)N[C@@H](C)C(=O)N(CC(=O)O)C1Cc2ccccc2C1`, the max response was -4.1%.

With `CCOC(=O)Cn1cccc1-c1nc(-c2ccc(OC)cc2)c(-c2ccc(OC)cc2)s1`, the max response is 9.5%.

On to `Nc1ccc2cc3ccc(N)cc3nc2c1`, for which the Potency is 12.6 µM (active).

As for `CCCCCCCCCCCCCCCCCCNC(=O)OC1CCN(C(=O)OC[C@H](COC(=O)N(Cc2cccc[n+]2CC)C(=O)c2ccccc2OC)OC)CC1`, the Potency was 15.8 µM (active).

As to `CC(C)(C)c1nnc(NS(=O)(=O)c2ccccc2)s1`, the max response is 0.521%.

Take `CC1CN(c2cc3c(cc2F)c(=O)c(C(=O)O)cn3-c2ccc(F)cc2F)CCN1` (centres undefined): the max response was -18.1%.

In the case of `CCCCCC1Nc2cc(C(F)(F)F)c(S(N)(=O)=O)cc2S(=O)(=O)N1` (centres undefined), the max response is 13.4%.

In the case of `CC(=O)Nc1ccc(S(=O)(=O)Nc2cc(C)on2)cc1`, the max response was 3.06%.

With `CCOC(=O)OCC/C(SC(=O)OCC)=C(\C)N(C=O)Cc1cnc(C)nc1N`, the max response was 11.2%.

On to `CC1CC(=O)NN=C1c1ccc(NCC(C)(C)NCC(O)COc2cc(Cl)ccc2C#N)cc1` (centres undefined), for which the max response was 11.8%.

In the case of `CCCCCCCCCCCCCC[N+](C)(C)C`, the Potency is 14.1 µM (active).

Turning to `CC(C)OC(=O)c1cc2c(OCC(O)CNC(C)(C)C)cccc2[nH]1` (centres undefined), the max response is 0.786%.

As for `CCC[C@H](N[C@@H](C)C(=O)N1[C@H](C(=O)O)C[C@@H]2CCCC[C@@H]21)C(=O)OCC`, the max response is -14.5%.

For `O=[N+]([O-])c1ccc(O)c2ncccc12`, the Potency is 8.91 µM (active).

With `CCOC(=O)C1=C(C)NC(C)=C(C(=O)OCC)C1c1ccccc1/C=C/C(=O)OC(C)(C)C`, the max response was 4.06%.

For the molecule `O=C(O)Cc1ccc(OCCNC[C@H](O)c2ccccc2)cc1`, the max response was -2.47%.

On to `COC(=O)C1=C(C)NC(COC(N)=O)=C(C(=O)OC(C)C)C1c1cccc(Cl)c1Cl` (centres undefined), for which the max response is -16.2%.

Turning to `C[C@H](CN1CCCC1)C(=O)c1ccc(C(F)(F)F)cc1`, the max response was 15.3%.

In the case of `C[C@@]12CCC[C@H]1[C@@H]1CC[C@H]3C[C@@H](O)CC[C@]3(C)[C@H]1CC2`, the max response was 4.41%.

Turning to `CC(CCc1ccc2c(c1)OCO2)NN` (centres undefined), the max response is 15.4%.

Consider `Nc1nnnn1-c1ccccc1`, for which the max response is 2.05%.

Regarding `CC1(C)O[C@@H]2C[C@H]3[C@@H]4C[C@H](F)C5=CC(=O)C=C[C@]5(C)[C@@]4(F)[C@@H](O)C[C@]3(C)[C@]2(C(=O)CO)O1`, the max response was -5.96%.

Take `CN1C(CSCC(F)(F)F)Nc2cc(Cl)c(S(N)(=O)=O)cc2S1(=O)=O` (centres undefined): the max response is 2.14%.

Turning to `CCOC(=O)O[C@]1(C(=O)OCCl)CC[C@H]2[C@@H]3CCC4=CC(=O)C=C[C@]4(C)[C@H]3[C@@H](O)C[C@@]21C`, the max response is -2.36%.

For the molecule `CN(C)C(=O)CNC(=O)Cc1ccccc1`, the max response was 15%.

Take `O=S(=O)(O)c1ccc2nc(-c3ccccc3)[nH]c2c1`: the max response is 9.66%.

`O=C(O)CCC(=O)OC[C@@H](NC(=O)C(Cl)Cl)[C@H](O)c1ccc([N+](=O)[O-])cc1`: the max response is -4.91%.

On to `O=C(NN1CCCC1)NS(=O)(=O)c1ccc(Cl)cc1`, for which the max response was 0.581%.

Consider `CN1CCCN=C1/C=C/c1cccs1`, for which the max response is 3.61%.

Consider `O=C(CO)[C@@H](O)[C@H](O)[C@@H](O)CO`, for which the max response is -0.255%.

With `CCNC(=O)NCCCOc1cccc(CN2CCCCC2)c1`, the max response was -8.1%.

In the case of `O=C(O)CCCC[C@@H]1SC[C@@H]2NC(=O)N[C@@H]21`, the max response is -7.74%.

`CC(=O)OCC(=O)Nc1cc(C#N)cc(NC(=O)COC(C)=O)c1Cl`: the max response is -6.24%.

As for `CSCC[C@H](NC(=O)[C@H](Cc1c[nH]c2ccccc12)NC(=O)CCNC(=O)OC(C)(C)C)C(=O)N[C@@H](CC(=O)O)C(=O)N[C@@H](Cc1ccccc1)C(N)=O`, the max response is -18.5%.

In the case of `Cn1cc(S(C)=O)c(=O)c2ccc(F)cc21` (centres undefined), the max response is -4.53%.

On to `OC(CCCN1CCCCC1)(c1ccccc1)c1ccccc1`, for which the max response was -13.7%.

As for `CN1CCC(N(Cc2cccs2)c2ccccc2)CC1`, the max response is 8.89%.
